In the library only some 2.4% were active in any assay of this set; here they are far more common.
WRN helicase inh-1 = blocks human WRN helicase | Q14191 | Potency, µM (top dose mostly 114 µM), without a hit: at the highest dose activity change, negative = inhibition, hits mostly inhibitors | 0.46% of 360,000 active | WRN helicase unwinding, fluorescent forked duplex, kinetic; note: potency is the fitted concentration of half-maximal effect; % is set by controls: 0 for no effect and ±100 for the full control effect; nearly all actives have a fitted effect of over 55% in size
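WRN at 20 nM final preincubated with compound 15 min at room temperature; reaction started with 100 nM fluorophore/quencher forked duplex oligonucleotide and 2 mM ATP final. Unwinding followed kinetically by red fluorescence (ex 525, em 598 nm).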
Pol eta inh-1 = blocks human DNA polymerase eta activity. Q9Y253. recombinant Pol eta, fluorescent DNA replication assay. Potency, µM (titrated, usually from 114 µM), without a hit: top-dose activity change, negative = inhibition, actives largely listed as inhibitors. 1.2% of 390,000 active. AID 588591; note: potency is the fitted concentration of half-maximal effect; % is set by controls: 0 for no effect and ±100 for the full control effect
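Fluorescent replication assay: 50 nM final substrate added after a 15 min room-temperature compound preincubation with 10 nM enzyme. Signal taken at 0 min and again at 10 min.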
POLB inh = inhibitors of human DNA polymerase beta; Potency, µM (top dose mostly 114 µM), inactives show top-dose activity change, negative = inhibition, hits mostly inhibitors; 1.3% of 340,000 active; Pol beta primer extension/strand displacement, fluorescence kinetic; AID 485314; note: potency is the fitted concentration of half-maximal effect; % is set by controls: 0 for no effect and ±100 for the full control effect
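Homogeneous kinetic assay of primer extension and strand displacement by 10 nM Pol beta, preincubated 15 min at room temperature with compound before 50 nM substrate (final) was added. Read at 0 and 10 min; four-parameter Hill fit.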
FEN1 inh-1 = human FEN1 inhibition | Recombinant FEN1 flap cleavage, fluorescence, 15 min | AID 588795 | 0.35% of 390,000 active | P39748 | Potency, µM (highest dose often 114 µM), for inactives: at the highest dose activity change, negative = inhibition, actives largely listed as inhibitors; note: potency is the fitted concentration of half-maximal effect; % is set by controls: 0 for no effect and ±100 for the full control effect; nearly all actives have a fitted effect of over 65% in size
Target sequence (P39748 whole entry, looked up): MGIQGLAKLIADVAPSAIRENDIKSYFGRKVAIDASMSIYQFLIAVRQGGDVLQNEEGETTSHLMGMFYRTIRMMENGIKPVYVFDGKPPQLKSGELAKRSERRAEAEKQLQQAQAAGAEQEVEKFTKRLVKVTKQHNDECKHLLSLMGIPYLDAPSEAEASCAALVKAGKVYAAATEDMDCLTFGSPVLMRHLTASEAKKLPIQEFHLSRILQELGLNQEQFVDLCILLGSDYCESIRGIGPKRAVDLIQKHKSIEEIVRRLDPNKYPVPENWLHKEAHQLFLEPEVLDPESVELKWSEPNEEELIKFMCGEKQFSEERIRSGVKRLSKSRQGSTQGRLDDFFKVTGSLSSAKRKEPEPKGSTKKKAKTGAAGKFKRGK
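FEN1 at 10 nM, compound pretreatment for 15 min (room temperature), 50 nM final substrate to initiate; endpoint reads at 0 and 15 min; DMSO-only plates used as vehicle background.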
Pol kappa inh-1 = inhibitors of human DNA polymerase kappa; AID 588579; Potency, µM (titrated, usually from 107 µM), for inactives: top-dose activity, negative = inhibition, actives largely listed as inhibitors; purified Pol kappa, fluorescent DNA synthesis assay, 10 min; Q9UBT6; 0.53% of 400,000 active; note: potency is the fitted concentration of half-maximal effect; % is set by controls: 0 for no effect and ±100 for the full control effect
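10 nM Pol kappa preincubated 15 min at room temperature with compounds, then reaction started with substrate at 50 nM final. Fluorescence read kinetically at 0 and 10 min; buffer-only wells served as negative control.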
POLI inh = DNA polymerase iota (human) inhibition. Q9UNA4. Pol iota fluorescent replication assay, 10 min. Potency, µM (highest dose often 115 µM), for the others: at the top dose activity, negative = inhibition, actives largely listed as inhibitors. 1% of 390,000 active. AID 588590; note: potency is the fitted concentration of half-maximal effect
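Pol iota at 10 nM preincubated 15 min with compounds at room temperature; reaction started with fluorescent substrate, 50 nM final. Fluorescence read kinetically at 0 and 10 min; buffer-only wells as negative control.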
BAZ2B inh = inhibits human BAZ2B bromodomain, hit validation. shares compounds with Pol kappa inh-1. AlphaScreen BAZ2B / biotin-H3K14Ac peptide displacement. Potency, µM, most hits filed as inhibitors. 100% of 25 active. AID 588809; calls by dose curve
AlphaScreen ctr = AlphaScreen signal interference, BAZ2B hit counter-screen. shares compounds with Pol kappa inh-1. Potency, µM (highest dose often 57.1 µM), without a hit: at the top dose activity change, negative = inhibition, usual class: inhibitors. AlphaScreen biotin-His6 peptide bead counterscreen, signal decrease. 25 tested, under 10 active;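 active = clear concentration-dependent signal drop in the bead assay lacking the target, so a primary-screen artifact; inconclusive = weak, partial or single-dose response; inactive = no response, so a real primary hit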
PGK validate = validation of Trypanosoma brucei phosphoglycerate kinase inhibitors | shares compounds with Pol kappa inh-1 | TbPGK coupled GAPDH assay, Kinase-Glo luminescence | Potency, µM (doses to about 57.5 µM), without a hit: at the top dose activity change, negative = inhibition, most hits filed as inhibitors | 79% of 500 active | AID 686980; note: potency is the fitted concentration of half-maximal effect; % is set by controls: 0 for no effect and ±100 for the full control effect; nearly all actives have a fitted effect of over 65% in size
Target sequence (P07378 whole entry, looked up): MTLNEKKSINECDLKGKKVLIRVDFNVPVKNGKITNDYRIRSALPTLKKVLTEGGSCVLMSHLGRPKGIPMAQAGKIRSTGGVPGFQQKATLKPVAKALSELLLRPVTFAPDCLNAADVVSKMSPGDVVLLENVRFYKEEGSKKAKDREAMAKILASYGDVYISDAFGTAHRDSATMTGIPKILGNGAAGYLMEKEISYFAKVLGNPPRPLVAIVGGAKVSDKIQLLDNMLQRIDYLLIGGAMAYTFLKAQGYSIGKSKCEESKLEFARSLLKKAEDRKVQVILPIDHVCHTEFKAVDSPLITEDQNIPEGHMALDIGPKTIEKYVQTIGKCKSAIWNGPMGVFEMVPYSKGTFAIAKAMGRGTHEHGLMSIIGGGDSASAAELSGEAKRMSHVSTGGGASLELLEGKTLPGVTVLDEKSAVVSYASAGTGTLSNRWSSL
POLI cherry-pick = Inhibitors of human DNA polymerase iota, confirmation; shares compounds with Pol kappa inh-1; Pol iota primer extension, TAMRA/BHQ fluorescence; Potency, µM, hits mostly inhibitors; 77% of 1,500 active; AID 720496; note: potency is the fitted concentration of half-maximal effect
Pol kappa inh-2 = Pol kappa (human) inhibition, cherry-pick confirmation; shares compounds with Pol eta inh-1; purified Pol-kappa, fluorescent strand-displacement substrate; Potency, µM, most hits filed as inhibitors; 76% of 920 active; note: potency is the fitted concentration of half-maximal effect
Pol eta inh-2 = confirmation of human DNA polymerase eta inhibitors; shares compounds with Pol eta inh-1; Pol eta primer extension, TAMRA/BHQ fluorescence, 10 min; Potency, µM, most hits filed as inhibitors; 64% of 2,600 active; AID 720502; note: potency is the fitted concentration of half-maximal effect
FEN1 inh-2 = FEN1 inhibition, cherry-pick retest; 79% of 880 active; Potency, µM, most hits filed as inhibitors; shares compounds with FEN1 inh-1; FEN1 flap cleavage, TAMRA/BHQ2 fluorogenic DNA substrate; note: potency is the fitted concentration of half-maximal effect; nearly all actives have a fitted effect of over 60% in size
WRN helicase inh-2 = confirmation of human WRN helicase inhibitors; Potency, µM (doses to about 57.1 µM), for the others: top-dose activity, negative = inhibition, usual class: inhibitors; shares compounds with WRN helicase inh-1; WRN helicase DNA unwinding, fluorescence kinetic; 63% of 610 active; note: potency is the fitted concentration of half-maximal effect; nearly all actives have a fitted effect of over 65% in size
TO DNA binding = DNA binding via thiazole orange displacement; 10% of 610 active; shares compounds with WRN helicase inh-1; thiazole orange DNA binding displacement, fluorescence; Potency, µM (top dose mostly 57.1 µM), for the others: at the highest dose activity change, negative = inhibition, hits mostly inhibitors;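 note: drop in dye fluorescence marks compound binding to DNA; potency is the fitted concentration of half-maximal effect; % is set by controls: 0 for no effect and ±100 for the full control effect; nearly all actives have a fitted effect of over 60% in size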
BLM counter = BLM helicase inhibition, WRN selectivity check | shares compounds with WRN helicase inh-1 | Recombinant BLM helicase DNA unwinding, red fluorescence | Potency, µM (doses to about 57.1 µM), for the others: at the highest dose activity change, negative = inhibition, most hits filed as inhibitors | 60% of 610 active | AID 720503; note: potency is the fitted concentration of half-maximal effect; nearly all actives have a fitted effect of over 60% in size
Starred values were filed as active, the others as inactive; i = inactive; ? = inconclusive; . = not tested or not shown; [ ] = remark or other dose. Unless noted, calls come from the whole dose curve; as a rule, active = well fitted curve in the direction sought with a large enough effect; inconclusive = small, poorly fitted or top-dose-only effect, or another doubt; inactive = no such curve, though single readings can be large; an effect the other way counts as inactive or inconclusive.

SMILES	WRN helicase inh-1	Pol eta inh-1	POLB inh	FEN1 inh-1	Pol kappa inh-1	POLI inh	POLI cherry-pick	Pol eta inh-2	FEN1 inh-2	WRN helicase inh-2	TO DNA binding	BLM counter	others
C[n+]1c2cc(N)ccc2cc2ccc(N)cc21	17.8µM*	44.7µM*	.	8.91µM*	22.4µM*	7.94µM*	9.47*	30.1*	.	10.8µM*	.	12.1µM*	Pol kappa inh-2=7.52*
COc1cccc2c1C(=O)c1c(O)c3c(c(O)c1C2=O)CC(O)(C(C)=NO)CC3OC1CC(N)C(O)C(C)O1 (centres undefined)	2.67µM*	17.8µM*	.	?	?	79.4µM*	21.2*	42.6*	30.1*	21.5µM*	163.3%	21.5µM*
CC1=Nc2ccccc2/C1=C/c1c(O)[nH]c(=O)[nH]c1=O	-1.3%	-1.2%	1.4%	6.2%	-2.3%	?	.	.	.	.	.	.
CCCCN1C(=O)/C(=C/C=C/c2ccco2)C(=O)NC1=S	2.67µM*	3.55µM*	3.55µM*	25.1µM*	17.8µM*	28.2µM*	23.8*	16.9*	33.8*	12.1µM*	82.6%	6.81µM*	PGK validate=13µM*
O=C1NC(=O)N(Cc2ccccc2)C(=O)/C1=C\c1ccco1	31.6µM*	20µM*	25.1µM*	44.7µM*	28.2µM*	?	?	33.8*	75.7*	.	.	.
O=C1NC(=O)N(Cc2ccc(F)cc2)C(=O)/C1=C\C=C\c1ccco1	35.5µM*	20µM*	?	?	?	14.1µM*	?	30.1*	.	7.64µM*	-12.4%	4.29µM*
O=C1NC(=S)N(C2CC2)C(=O)/C1=C/c1ccc2c(c1)CCN2CCCCl	2.99µM*	7.94µM*	20µM*	?	39.8µM*	22.4µM*	15*	19*	75.7*	12.1µM*	?	7.64µM*
COc1ccc(NC(=O)CCOc2cc(C)ccc2C)cc1S(=O)(=O)N1CCCCC1	-15.4%	-29.4%	.	9.1%	-21.8%	80.6%	.	.	.	.	.	.
CC(=O)CC(c1ccccc1)c1c(O)c2cccc(O)c2oc1=O (centres undefined)	.	.	.	.	i	.	.	.	.	.	.	.
O=C(NC1CC1)c1cc(-c2ccco2)nc2ccccc12	20µM*	3.55µM*	?	?	20µM*	?	.	.	.	6.07µM*	?	0.961µM*	BAZ2B inh=10*;AlphaScreen ctr=?
CC(=O)C(O)C(c1ccccc1)c1c(O)c2ccccc2oc1=O (centres undefined)	.	.	.	.	15.4%[60.1 µM]	.	.	.	.	.	.	.
O=C(O)Cn1cc(/C=C2\C(=O)NC(=O)N(Cc3ccco3)C2=O)c2ccccc21	39.8µM*	1.58µM*	10µM*	79.4µM*	20µM*	4.47µM*	3.36*	4.78*	67.5*	.	.	.	PGK validate=8.19µM*
CCN(CCCl)c1cc(CN(C)C)cc(NC(=O)c2ccc(C(=O)Nc3cc(CN(C)C)cc(N(CC)CCCl)c3)cc2)c1	?	11.2µM*	.	?	?	28.2µM*	23.8*	.	.	21.5µM*	-18.4%	?	Pol kappa inh-2=0.532*
CCOP(=S)(OCC)SCn1c(=O)oc2cc(Cl)ccc21	.	.	.	.	-4.2%[60.1 µM]	.	.	.	.	.	.	.
CN1CCN(C(=O)COc2ccc(S(=O)(=O)Nc3ccc(F)cc3)cc2)CC1	9.8%	-5.9%	8.7%	18.9%	0.5%	53.0%	.	.	.	.	.	.
COc1ccc(OC)c(NC(=O)COC(=O)c2cc3c(s2)CCC3)c1	23.8µM*	10µM*	7.94µM*	?	12.6µM*	3.55µM*	9.47*	15.1*	.	17.1µM*	?	3.04µM*	BAZ2B inh=22.4*;AlphaScreen ctr=?;PGK validate=4.61µM*
CCN1C(=O)NC(=O)/C(=C\c2cn(CC(=O)O)c3ccccc23)C1=O	.	.	29.6%	.	.	.	.	.	.	.	.	.
O=C1NC(=O)N(Cc2ccc(F)cc2)C(=O)/C1=C\c1ccoc1	31.6µM*	22.4µM*	?	?	25.1µM*	14.1µM*	18.9*	30.1*	.	5.41µM*	22.2%	3.04µM*	Pol kappa inh-2=16.8*
CCC1C(=O)OC[C@H]1Cc1cncn1C (some centres undefined)	.	.	.	.	-8.0%[60.1 µM]	.	.	.	.	.	.	.
C[n+]1c(-c2ccccc2)c2cc(N)ccc2c2ccc(N)cc21	2.67µM*	?	25.1µM*	11.2µM*	25.1µM*	8.91µM*	16.8*	67.5*	9.53*	.	.	.	Pol kappa inh-2=2.38*
ClCCN(CCCl)c1ccc(C=Nc2ccc(/C=C/c3ccncc3)cc2)cc1	.	.	.	-6.6%	-13.7%	3.2%	.	.	.	.	.	.
